ELG1 genotoxic: qHTS screen for small molecules that induce genotoxicity in human embryonic kidney (HEK293T) cells expressing luciferase-tagged ELG1; HEK293T ELG1-luciferase reporter, luminescence, 16 h; Potency, µM (series often up to 46 µM), usual class: activators; 330,000 tested, 1.3% active; note: nearly all actives have a fitted effect of over 60% in size
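Genotoxic stress is detected as increased luminescence from luciferase-tagged ELG1 in HEK293T cells, measured with ONE-Glo after a 16 hr treatment at 37 °C.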
FLuc modulator: qHTS profiling assay for firefly luciferase inhibitor/activator using purifed enzyme and Km concentrations of substrates (counterscreen for miR-21 project); 360,000 tested, 6.9% active; Potency, µM (top dose mostly 57.5 µM), most hits filed as inhibitors; Luciferin 4-monooxygenase (Photinus pyralis), P08659; purified FLuc, Km substrates, luminescence inhibition; AID 588342, 2011; note: nearly all actives have a fitted effect of over 55% in size
Target sequence (P08659 whole entry, looked up): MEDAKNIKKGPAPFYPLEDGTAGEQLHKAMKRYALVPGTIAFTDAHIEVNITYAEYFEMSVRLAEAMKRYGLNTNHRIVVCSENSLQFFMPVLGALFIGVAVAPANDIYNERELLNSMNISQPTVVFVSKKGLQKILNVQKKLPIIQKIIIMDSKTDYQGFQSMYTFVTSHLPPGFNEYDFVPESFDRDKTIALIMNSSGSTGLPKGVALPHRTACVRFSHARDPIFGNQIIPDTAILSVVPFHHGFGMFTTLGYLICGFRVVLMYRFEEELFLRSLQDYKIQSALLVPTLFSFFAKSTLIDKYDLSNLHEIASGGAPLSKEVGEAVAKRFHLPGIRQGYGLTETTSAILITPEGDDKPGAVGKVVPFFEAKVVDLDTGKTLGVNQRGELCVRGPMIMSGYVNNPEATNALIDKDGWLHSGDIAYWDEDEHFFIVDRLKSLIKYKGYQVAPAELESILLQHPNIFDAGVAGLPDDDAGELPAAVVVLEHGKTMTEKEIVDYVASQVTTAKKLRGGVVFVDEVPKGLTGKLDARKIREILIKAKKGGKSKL
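Purified P. pyralis luciferase, 10 nM final, with Km-level 10 uM D-luciferin and 10 uM ATP in 50 mM Tris acetate pH 7.5, 10 mM Mg acetate, 0.01% Tween-20, 0.05% BSA; 6-point qHTS titration about 60 µM downward; luminescence read.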
Rab9 prom act: qHTS Assay for Rab9 Promoter Activators. Huh7 Rab9 promoter-luciferase reporter, luminescence, 24 h. Potency, µM (titrated, usually from 9.22 µM), usual class: activators. 320,000 tested, 2.8% active; note: nearly all actives have a fitted effect of over 60% in size
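Luminescence from Amplite-detected luciferase (10 minutes, ambient) reports Rab9 promoter activation. Before that, stable Rab9-luciferase Huh7 cells (1500/well, reduced-serum OP-MEM I plus 10% FBS) were exposed to compound for 24 hours at 37C.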
NPC1 promoter act: qHTS Assay for NPC1 Promoter Activators; Huh7 NPC1 promoter luciferase reporter, 24 h; Potency, µM (top dose mostly 9.22 µM), most hits filed as activators; 320,000 tested, 2.4% active; AID 485313, 2010; note: nearly all actives have a fitted effect of over 60% in size
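Compounds in DMSO were transferred onto Huh7 NPC1-luciferase reporter cells pre-incubated 2 h; after 24 h at 37 °C, Amplite reagent was dispensed and luminescence recorded 10 min later.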
SMN2 splice up: qHTS Assay for Enhancers of SMN2 Splice Variant Expression; HEK293 SMN2-luciferase splicing reporter, luminescence, 30-36 h; Potency, µM (highest dose often 46.1 µM), usual class: activators; 210,000 tested, 2.8% active; note: nearly all actives have a fitted effect of over 55% in size
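HEK293 cells carry an SMN2 […]–luciferase reporter in which exon 7 inclusion puts luciferase in frame. Cells were plated 10-12 h before compound addition, then incubated 30-36 h at 37C. ONE-Glo luminescence was read; sodium butyrate at 4.5 mM final served as control.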
Hits are given with their value; – = inactive; ? = inconclusive; · = not tested or not shown; [ ] = dose if it differs, or a comment. Sampled rows, rich in hits. Any-hit rate of the full collection: about 7.4%. Calls come from the whole dose curve; as a rule, active = well fitted curve in the direction sought with a large enough effect; inconclusive = small, poorly fitted or top-dose-only effect, or another doubt; inactive = no such curve, though single readings can be large; an effect the other way counts as inactive or inconclusive.

SMILES	ELG1 genotoxic	FLuc modulator	Rab9 prom act	NPC1 promoter act	SMN2 splice up
COc1c(C(=O)Nc2ccc(Br)cn2)ccc2ccccc12	?	5.4µM	?	–	·
Cc1ccc(C2C(=O)c3ccccc3C2=O)cc1	–	17µM	–	–	·
O=C(Nc1ccccn1)c1cccc(S(=O)(=O)N2CCOCC2)c1	–	–	–	–	–
COc1ccccc1/C=C\C=N\NC(=O)c1ccco1	?	?	?	–	–
CCOC(=O)c1c(NC(=O)Cc2coc3cc(C)ccc23)sc2c1CCCC2	·	–	·	·	–
Cn1c(=O)c(-c2cc(F)cc(F)c2)nc2cnc(Oc3ccccc3)nc21	·	·	·	·	–
CC(=O)OC1CC(OC(C)=O)[C@]2(C)C(CC(=O)[C@]3(C)C2CC[C@@]2(C)C(C(=O)O)OC(=O)C4OC423)C1(C)C (stereo partly drawn)	·	·	·	·	–
Cc1ccc(O)c(/C=N/NC(=O)c2[nH]ncc2Br)c1	16µM	4.3µM	?	?	–[1.84 µM]
COc1cc(C2Oc3nc(SC)nnc3-c3ccccc3N2C(C)=O)cc(Cl)c1OC (stereo not drawn)	·	–	·	·	–
Cc1ccc(NC(=O)c2cc3ccccc3o2)cc1Cl	?	3.38µM	3.16µM	3.98µM	·
Cc1ccc(NC(=O)Nc2cccn(Cc3c(F)cccc3Cl)c2=O)cc1	–	7.6µM	–	–	–
CCCCN(C)CCNC(=O)C1CCN(c2nc3ccc(CC)cc3s2)CC1	·	12µM	·	·	–
COc1ccccc1Nc1ncccc1C(=O)O	–	–	–	–	–
CCCSc1ncc(Cl)c(C(=O)Nc2scc(-c3ccc(C)cc3)c2C(=O)OCC)n1	·	–	·	·	–
Cc1ccc(-c2cn(-c3cccc(Cl)c3)c(S(=O)(=O)CC(=O)Nc3cccc(C)c3)n2)cc1	·	–	·	·	15.8µM
O=C(NCCNC(=O)c1ccccc1)c1ccccc1	–	–	–	–	·
Cc1cc(OCC(=O)Nc2ccncc2)ccc1Br	–	?	–	–	·
Cn1cccc1C(=O)N1CCC[C@@]2(CCN(c3ccncc3)C2)C1	·	·	·	·	–
COCCN1Cc2c(sc(C)c2C)N(C(=O)c2ccccc2)C1	–	19µM	–	?	–
NS(=O)(=O)c1cccc(NC(=O)COC(=O)CNC(=O)c2ccc(-c3ccccc3)cc2)c1	–	6.75µM	–	–	·
Cc1ccc(C(CC(=O)c2ccco2)SCCO)cc1 (stereo not drawn)	?	10.7µM	–	–	–
COc1ccc(/C=N/NC(=O)Cc2cccs2)cc1	?	17µM	?	?	·
COc1cccc(NC(=O)Nc2cc(C)ccc2F)c1	–	24µM	–	–	–
c1cc2c(cc1Nc1nc(-c3ccc4c(c3)OCO4)cs1)OCCO2	?	4.26µM	2.82µM	3.16µM	3.98µM
Cc1cccc(NC(=O)c2cc(-c3ccc4c(c3)OCCO4)on2)c1	·	0.19µM	·	·	·
SMILES	ELG1 genotoxic	FLuc modulator	Rab9 prom act	NPC1 promoter act	SMN2 splice up
O=C(OCc1nc2ccccc2s1)c1ccco1	?	6.75µM	–	–	–
Clc1cccc(Cl)c1CSc1nnc(-c2ccncc2)s1	–	15µM	–	–	·
N#CCc1nc(CSc2nc3ccccc3o2)cs1	?	24µM	?	?	–
O=C(N/N=C/c1ccccc1O)c1ccc2c(c1)OCO2	15µM	2.7µM	–	?	·
Cc1ccc(NC(=O)c2ccc(NC(=O)c3ccccc3)cc2)cc1C	?	26.9µM	?	?	·
COc1ccc([C@]23Cc4cc(OC)c(OC)cc4C(O2)c2c(cc(C)n(Cc4ccccc4)c2=O)O3)cc1	·	?	–[1.84 µM]	–[1.84 µM]	·
O=C(OCc1nc(-c2ccccc2Cl)no1)c1ccco1	–	12µM	–	–	·
COc1ccc(NC(=O)CSc2n[nH]c(-c3ccccc3)n2)cc1S(N)(=O)=O	–	12µM	–	–	·
CCc1cccc(NC(=O)c2coc(=O)c3ccccc23)c1	·	11µM	·	·	–
CCOc1ccc(NC(=O)c2nn(C)cc2Br)cc1	?	7.6µM	3.2µM	?	·
FC(F)(F)c1cc(Cl)c2nc(-c3ccccc3)cn2c1	?	1.9µM	?	?	14µM
Cc1cc(C(=O)Nc2ccc3[nH]ccc3c2)no1	?	10.7µM	2.82µM	2.24µM	·
COc1ccc(NC(=O)N2CC[C@@]3(CCCN(C(C)=O)C3)C2)cc1	·	·	·	·	–
O=C(Nc1ccccc1C(=O)OCc1cc(=O)n2c3c(sc2n1)CCCC3)c1ccc(F)cc1	·	–	·	·	·
COC(=O)c1ccc(/C=C/C(=O)c2ccc(OC)c(OC)c2)cc1	–	?	–	–	–
CCOC(=O)c1c(C)c(C(=O)NCCc2ccc(OC)cc2)c(C)n1C	·	–	·	·	–
Cc1ccc(NC(=O)CS(=O)(=O)c2nc(-c3ccc(C)cc3)cn2-c2ccc(C)cc2)cc1	·	?	·	·	17.8µM
CC(NC(=O)C1CC1)c1ccc(-c2ccccc2)cc1 (stereo not drawn)	–	–	–	–	·
Cc1c(CCC(=O)NCCCn2ccnc2)c(=O)oc2cc3oc4c(c3cc12)CCCC4	–	?	–	–	·
COc1ccc(-n2c(SCC(=O)NC3CCCCC3)nc3c([nH]c4ccccc43)c2=O)cc1	·	–	·	·	·
COc1ccc(/C=C/c2nnc(NC(C)=O)s2)cc1	2.31µM	1.9µM	0.126µM	1.12µM	·
O=C(CCCCl)NC(=S)Nc1ccc(N2CCOCC2)cc1	?	–	1.41µM	2.82µM	·
O=c1oc(-c2ccccc2NS(=O)(=O)c2ccccc2)nc2ccccc12	–	–	–	–	–
COc1ccc(S(=O)(=O)NCC(c2ccco2)N2CCOCC2)cc1OC (stereo not drawn)	·	–	·	·	·
CN(C)C(=O)[C@H]1C[C@H]1[C@@H](O)[C@H](CO)NC(=O)[C@H](COCc1ccccc1)NC(=O)OC(C)(C)C	–	–	3.16µM	–	·
SMILES	ELG1 genotoxic	FLuc modulator	Rab9 prom act	NPC1 promoter act	SMN2 splice up
Fc1cccc(CNc2ncnc3ccc(-c4ccoc4)cc23)c1	·	–	–	–	·
COc1ccc(-n2ncc3c(NCCCN4CCOCC4)ncnc32)cc1	9.2µM	11µM	?	?	–
COC(=O)C1=C(C)[C@@H](O)[C@@H](C)[C@](C)(c2cc(OC)c(C)c(OC)c2COc2ccccc2)O1	·	·	·	·	–
O=C(O)c1ccc(NC(=O)c2ccccc2NC(=O)c2ccccc2Br)cc1	–	17µM	–	–	·
O=S(=O)(Cc1noc(-c2ccc(Cl)cc2)n1)Cc1ccco1	–	?	–	–	·
O=S(=O)(NCc1cccc(Br)c1)c1ccc(-c2cc(C(F)(F)F)on2)s1	·	–	·	·	·
O=C(c1cc(-c2cccs2)nc2ccccc12)N1CCN(S(=O)(=O)c2ccccc2)CC1	–	?	–	–	–
NCCC[C@@H](CC(=O)N[C@@H]1CCCC[C@H]1C(=O)N[C@H](CC(=O)N[C@@H](CCC(=O)O)CC(=O)O)Cc1ccccc1)NC(=O)C[C@H](Cc1ccccc1)NC(=O)[C@@H]1CCCC[C@H]1N	·	·	·	·	–
CCOc1ccccc1C1CC(=O)Oc2c1c(=O)n(C)c1ccccc21 (stereo not drawn)	·	–	·	·	–
Nc1[nH]n(-c2ccccc2)c(=O)c1N=Nc1ccccc1[N+](=O)[O-]	3.2µM	?	0.56µM	2µM	?
Cc1ccc2c(c1)NC(=O)c1cccnc1N2	?	12µM	?	3.16µM	11.2µM
